Test results from article PMC4336329 (PLoS ONE, 2015).
In all, about 310,000 compounds went through this assay and about 2,200 (0.71%) showed an effect of 50% or more. Effects have a minus sign here. The sample holds strong results, similar compounds and a random draw of the others, so the mix is not that of the screen.

target: human ether-à-go-go-related gene (hERG) potassium channel (human, UniProt Q12809); assay: primary screen, population patch clamp on CHO cells stably expressing hERG; higher = less effect of the substance
Sequence (Q12809 whole entry, looked up): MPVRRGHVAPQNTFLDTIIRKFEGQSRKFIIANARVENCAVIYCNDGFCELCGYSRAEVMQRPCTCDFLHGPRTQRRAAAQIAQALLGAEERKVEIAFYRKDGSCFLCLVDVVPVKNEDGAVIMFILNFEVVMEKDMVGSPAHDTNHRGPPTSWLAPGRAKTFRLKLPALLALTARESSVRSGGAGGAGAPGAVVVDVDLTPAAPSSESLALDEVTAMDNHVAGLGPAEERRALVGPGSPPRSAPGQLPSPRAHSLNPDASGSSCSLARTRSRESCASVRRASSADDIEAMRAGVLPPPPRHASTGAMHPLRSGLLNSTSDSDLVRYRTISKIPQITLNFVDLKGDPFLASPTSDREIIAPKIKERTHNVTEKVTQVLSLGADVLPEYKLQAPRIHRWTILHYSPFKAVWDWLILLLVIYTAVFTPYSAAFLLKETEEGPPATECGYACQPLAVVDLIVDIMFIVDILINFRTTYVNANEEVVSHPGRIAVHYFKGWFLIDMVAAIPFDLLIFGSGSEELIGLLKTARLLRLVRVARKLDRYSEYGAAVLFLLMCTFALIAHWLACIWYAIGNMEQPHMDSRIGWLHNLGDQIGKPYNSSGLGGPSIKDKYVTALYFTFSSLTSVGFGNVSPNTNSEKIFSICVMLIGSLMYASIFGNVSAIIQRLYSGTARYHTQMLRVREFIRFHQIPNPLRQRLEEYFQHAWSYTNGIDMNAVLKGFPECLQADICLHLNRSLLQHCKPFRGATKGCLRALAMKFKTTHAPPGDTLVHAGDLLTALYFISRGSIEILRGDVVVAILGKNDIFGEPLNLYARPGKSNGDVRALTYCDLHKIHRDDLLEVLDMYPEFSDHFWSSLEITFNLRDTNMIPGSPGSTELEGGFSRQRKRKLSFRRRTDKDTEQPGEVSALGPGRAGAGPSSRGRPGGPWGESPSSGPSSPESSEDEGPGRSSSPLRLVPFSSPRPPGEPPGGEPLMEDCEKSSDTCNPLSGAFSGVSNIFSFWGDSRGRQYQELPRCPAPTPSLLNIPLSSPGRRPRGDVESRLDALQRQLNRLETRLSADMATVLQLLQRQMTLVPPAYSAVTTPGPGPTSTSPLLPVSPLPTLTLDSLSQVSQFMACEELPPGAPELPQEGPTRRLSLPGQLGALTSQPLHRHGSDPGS

Compound | hERG current change (%, negative = inhibition) at 1uM [%]
COc1cc2c(cc1OC)C1(Nc3c-2c(Cc2ccccc2)nn3-c2ccccc2)C(=O)Nc2ccccc21 (centres unmarked) | 12.4
COc1ccc(CC2(CO)CCN(S(=O)(=O)N(C)C)CC2)cc1 | 14.7
CC1CCCC(NC(=O)CCCn2c(=S)[nH]c3ccccc3c2=O)C1C (centres unmarked) | 5.25
O=C(N/N=C1/CCc2ccccc21)C1CC1 | 6.47
c1csc(Cn2nnnc2CN2CCN(c3nc4ccccc4s3)CC2)c1 | -7.1
Cc1cc(=O)n(C)c(=O)n1CCCCOc1ccc([N+](=O)[O-])cc1 | -66.8
CC(C)/C(=N/Nc1ccccc1[N+](=O)[O-])c1ccccc1 | 22.6
c1ccc(Nc2nn[nH]n2)cc1 | 10.1
O=C(CC1CCCC1)Nc1nnc(C2CC2)s1 | 11.5
COc1ccc(C(=O)N2CCN(CCNC(=O)C(=O)Nc3ccc(Br)cc3)CC2)cc1 | -25.2
COc1ccc(C(CNC(=O)COc2ccc([N+](=O)[O-])cc2)N2CCCCC2)cc1 (centres unmarked) | -52.1
Cc1ccc(/C=C/C(=O)NCCCN2CCN(CCCNC(=O)/C=C/c3ccc(C)cc3)CC2)cc1 | 7.32
COc1ccc(S(=O)(=O)N2CCCC2CNC(=O)C(=O)NC2CCCCCC2)cc1 (centres unmarked) | -3.96
COc1ccccc1C(=O)C1CCCN(C(=O)C2CCCC2)C1 (centres unmarked) | 8.68
Brc1ccc(CN2CCN(Cc3c[nH]c4ccccc34)CC2)cc1.O=C(O)C(=O)O | -22
Cc1ccc(C#N)c(SCc2cccc(Br)c2)n1 | 17.2
COc1ccccc1C1=NCc2nnc(CSC)n2-c2ccc(Cl)cc21 | 0.0726
CCOc1ccc(S(=O)(=O)NCCCN2CCOCC2)cc1 | 9.88
COc1ccc(CCNCC(O)COc2cccc(Br)c2)cc1OC (centres unmarked) | -39.5
Cc1ccc(S(=O)(=O)Nc2ccc3c(c2)nc(CCN2CCOCC2)n3C)cc1 | 6.29
CC1CCCC(C)N1c1nnc(N)s1 (centres unmarked) | 10.6
OCC1(CCOc2ccccc2)CCN(Cc2cn[nH]c2-c2ccccc2)CC1 | -68.3
COCCN1CCN(C(=O)C2CCC(=O)N(Cc3ccccc3F)C2)CC1 (centres unmarked) | 9.05
Cc1ccc(-c2csc3nc(C(C)C)oc(=O)c23)c(C)c1 | 13.5

Compound | hERG current change (%, negative = inhibition) at 1uM [%]
Cc1ccc(-n2ccnc(SCC(=O)NC3CCCCC3)c2=O)cc1F | 14.5
CCc1ccccc1NC(=O)/C(=C/c1ccccc1)c1ccccc1 | -4.2
COc1ccccc1S(=O)(=O)Cc1ccc(C(=O)NCCN2CCCC2)o1 | 14.2
O=C1CC2(CCN(C(=O)c3ccc([N+](=O)[O-])cc3)CC2)Oc2ccccc21 | -87.5
O=C(c1cccn2c(=O)c3ccccc3nc12)N1CCN(Cc2ccc3c(c2)OCO3)CC1 | -54.4
CCc1ccc(CN(C)C(=O)C2CCC(=O)N(Cc3cccc(OC)c3)C2)nc1 (centres unmarked) | 4.11
O=C1C2CCCCN2C(=O)N1CCCN1CCN(c2ccc(F)cc2)CC1 (centres unmarked) | -3.12
CCOC(=O)N1CCN(C(=O)c2oc3ccc(S(=O)(=O)N4CC(C)CC(C)C4)cc3c2C)CC1 (centres unmarked) | 0.354
Cc1nc(COc2ccc(C(=O)NCc3ccccc3CN3CCCCC3)cc2)cs1 | -10.6
FC(F)(F)c1ccc(-c2noc(CN3CCCN(C4CCCCC4)CC3)n2)cc1 | -75.3
CCOc1ccccc1CN1CCN(CCCc2ccccc2)CC1CCO (centres unmarked) | -30
COCCCNC(=O)c1cccn2c(=O)c3cc4ccccc4cc3nc12 | -8.65
COc1ccc(NC(=S)N(CCCN2CCC(C)CC2)Cc2cccs2)cc1 | -47.5
Cc1ccc2nc3c(cc(C(=O)NCc4ccco4)c(=N)n3C3CCCC3)c(=O)n2c1 | -83.2
O=C(Cn1cnc(S(=O)(=O)N2CCCC2)c1)Nc1cccc(F)c1 | 14.4
OC(c1ccccc1)(c1ccc(Cl)cc1)C1CN2CCC1CC2 (centres unmarked) | -11.9
NC(=NCCc1ccc(Cl)cc1)NS(=O)(=O)c1ccccc1 | 9.74
CCOC(=O)N1CCN(S(=O)(=O)c2ccc(C(=O)Nc3nnc(C)o3)cc2)CC1 | 7.3
Cc1nn(-c2cccc(Cl)c2)c2c1C(c1ccncc1)C(C#N)=C(N)O2 (centres unmarked) | 5.94
Cc1ccc(C(C(=O)NC2CCCC2)N(Cc2ccccc2)C(=O)c2csnn2)o1 (centres unmarked) | 12.4
COc1ccc(/C=C(\NC(=O)c2ccc(Cl)cc2)C(=O)NCCCN2CCOCC2)cc1OC | 9.09
Cn1cc(-c2nnnn2-c2ccc(Cl)cc2)c(=O)c2ccccc21 | -66.3
CCOC(=O)C1CCN(C(=O)CCc2c(C)nc3cc(-c4ccccc4)nn3c2C)CC1 | -62
CC(=O)N(C(C)=O)S(=O)(=O)c1ccc(N=NN2CCCCC2)cc1 | 11.6

Compound | hERG current change (%, negative = inhibition) at 1uM [%]
CCCCc1nc(NCC2CCCO2)c(C#N)c2c1COC(C)(C)C2 (centres unmarked) | 6.42
Cc1cc(C)cc(NC(=O)c2ccccc2NC(=O)CCC(=O)O)c1 | 7.41
COc1ccc(C=C2c3ccccc3C(=O)c3ccccc32)c(OC)c1 | 7.49
CCOC(=O)c1c(C)[nH]c(C)c1S(=O)(=O)NCC1CCN(Cc2ccccc2F)CC1 | 8.12
CCC(c1nnnn1CCc1ccccc1)N1CCN(c2ccc(OC)cc2)CC1 (centres unmarked) | 14.5
Cc1ccc(-n2c(SCC(=O)NC3CCCCC3)nc3c(c2=O)SCC3)cc1 | 9.81
COc1cc2c(c(OC)c1OC)-c1c(cc3c(c1OC)OCO3)C[C@H](C)[C@@](C)(O)C2 | 17.5
COc1cccc(C2=NOC(C(=O)Nc3ccc4c(c3)OCO4)C2)c1 (centres unmarked) | 12.7
Cc1nc2sccn2c(=O)c1S(=O)(=O)Nc1ccc(N2CCN(C)CC2)cc1 | 21.4
CCOC(=O)c1cc2c(=O)n3cccc(C)c3nc2n(CCOC)c1=NC(C)=O | 8.92
COc1c(/C=N/NC(=O)c2ccccc2O)c(CCN(C)C(C)=O)cc2c1OCO2 | 8.13
O=C(Nc1c(C(=O)N2CCC(N3CCCCC3)CC2)oc2ccccc12)c1c(F)cccc1F | -5.22
O=C(CCN1C(=O)C2C3C=CC(C3)C2C1=O)N1CCN(c2ccc(F)cc2)CC1 (centres unmarked) | -5.37
O=C(Nc1ncn[nH]1)c1ccc([N+](=O)[O-])cc1[N+](=O)[O-] | 18.3
COc1ccc(NC(=O)c2ccc(S(=O)(=O)NCc3cccnc3)cc2)cc1 | -13.3
Cc1cccc(NC(=S)N/N=C/c2ccc([N+](=O)[O-])s2)c1 | 11.2
O=C(COc1ccc(Cl)cc1)NCc1nnc(SCC(=O)Nc2ccccc2)o1 | 1.01
CC(C)C(=O)N1CCN(c2nc(-c3ccc(Cl)cc3)cs2)CC1 | -69.6
Cc1nc(-c2ccc([N+](=O)[O-])cc2)nc2[nH]ccc(=O)c12 | 14.5
COc1nc(NC2CCCCC2)nc(NC(C)(C)C)n1 | 4.9
Cc1cccn2c(=O)c3cc(C(=O)NCC4CCCO4)c(=N)n(Cc4cccnc4)c3nc12 (centres unmarked) | -96.3
N/C(=N\OC(=O)CCC1CCCCC1)c1cccc([N+](=O)[O-])c1 | 3.64
Cc1ccc2c(c1)N(C(=O)CCC(=O)NCCCN1CCC(Cc3ccccc3)CC1)CCO2 | -78.7
Cc1nnc(NC(=O)CSc2ccc(-c3ccc(Cl)cc3)nn2)s1 | 12.4

Compound | hERG current change (%, negative = inhibition) at 1uM [%]
CC(=O)c1cc(C(=O)N2CCCC(CCC(=O)N(C)CCc3ccccn3)C2)cs1 (centres unmarked) | 9.12
COc1ccc(/C=C(/NC(=O)c2ccccc2)C(=O)N2CCCC2)cc1 | 6.1
Cl.O=C(CN1CCCCC1)c1ccc(F)cc1 | 7.09
O=C(CN1CCN(S(=O)(=O)N2CCCCC2)CC1)Nc1ccc(Br)cc1 | 2.87
Cc1ccc(S(=O)(=O)NCC(c2cccnc2)N2CCN(Cc3ccccc3)CC2)cc1 (centres unmarked) | -39.6
O=C(NCCN1CCN(C(=O)c2ccc([N+](=O)[O-])cc2)CC1)C(=O)Nc1ccc(F)cc1 | -84.3
CC1CCN(C(=O)COC(=O)c2cn(C)c3ccccc23)CC1 | 7.49
Cc1ccc(N2C(=O)CC(N3CCN(c4ccccn4)CC3)C2=O)cc1 (centres unmarked) | -8.68
c1ccc(OCc2nn3c(-c4ccccn4)nnc3s2)cc1 | 12.2
O=C(O)C(=O)O.c1ccc(-c2ccccc2OCCCN2CCCC2)cc1 | -49.4
CCn1cc(/C=C/C(=O)Nc2c(C)nn(Cc3ccccc3)c2C)cn1 | 6.45
COCCNC(=O)C(OC(=O)c1cc2oc(C)cc2n1C)C(C)C (centres unmarked) | 7.23
COc1ccc(CCNc2c3ccccc3nc3ccccc23)cc1OC.Cl | -59.8
O=C(CSc1nc2ccccc2c(=O)n1CC1CCCO1)NCCc1ccccc1 (centres unmarked) | 19.6
CCN1CCCC1CN(Cc1cc2ccc(C)cc2[nH]c1=O)C(=S)Nc1cccc(OC)c1 (centres unmarked) | -44
O=C(CN1C(=O)/C(=C2\SC(=S)N(CCS(=O)(=O)O)C2=O)c2ccccc21)Nc1cccc(Br)c1 | -52.8
COc1ccc(NC(=O)CN2CCN(CC#N)CC2)cc1 | -44.9
COC(=O)c1cc2sc(Cl)cc2n1CC(=O)Nc1ccc(OC)c(OC)c1OC | -58.5
O=C(CSc1ccc2nnc(-c3ccccc3)n2n1)NCc1ccco1 | -65.8
CCN1/C(=C/C=C/c2oc3ccc(-c4ccccc4)cc3[n+]2CC)Oc2ccc(-c3ccccc3)cc21.CCOS(=O)(=O)[O-] | -2.56
COC(=O)c1ccc(NC(=O)c2cc[n+]([O-])cc2)cc1 | 10.9
CCN(CC)CCSc1nnc2c3ccccc3n(Cc3ccccc3)c2n1 | -73.4
CCn1c(SCC(=O)Nc2nc(C)c(C)s2)nnc1-c1ccco1 | -11.2
